# Experimental data from the supplement of paper PMC11732987, “Enantioselective OTUD7B fragment discovery through chemoproteomics screening and high-throughput optimisation” (Communications Chemistry, 2025).
# Values without a mark were called inactive.
# How the values were obtained:
# Test in all cases: log2 ratio of Biotin-Ahx-Ub-VS probe labelling (fragment/DMSO); higher = less target engagement (more negative = stronger competition), active = hit call of the paper (q ≤ 0.05, log2 ratio ≤ -1)
# Details in all cases: compound concentration: 200 uM; treatment time: 3 h
# ALG13 = target: T1, ALG13 (UniProt Q9NP73)
# T1 sequence (whole entry): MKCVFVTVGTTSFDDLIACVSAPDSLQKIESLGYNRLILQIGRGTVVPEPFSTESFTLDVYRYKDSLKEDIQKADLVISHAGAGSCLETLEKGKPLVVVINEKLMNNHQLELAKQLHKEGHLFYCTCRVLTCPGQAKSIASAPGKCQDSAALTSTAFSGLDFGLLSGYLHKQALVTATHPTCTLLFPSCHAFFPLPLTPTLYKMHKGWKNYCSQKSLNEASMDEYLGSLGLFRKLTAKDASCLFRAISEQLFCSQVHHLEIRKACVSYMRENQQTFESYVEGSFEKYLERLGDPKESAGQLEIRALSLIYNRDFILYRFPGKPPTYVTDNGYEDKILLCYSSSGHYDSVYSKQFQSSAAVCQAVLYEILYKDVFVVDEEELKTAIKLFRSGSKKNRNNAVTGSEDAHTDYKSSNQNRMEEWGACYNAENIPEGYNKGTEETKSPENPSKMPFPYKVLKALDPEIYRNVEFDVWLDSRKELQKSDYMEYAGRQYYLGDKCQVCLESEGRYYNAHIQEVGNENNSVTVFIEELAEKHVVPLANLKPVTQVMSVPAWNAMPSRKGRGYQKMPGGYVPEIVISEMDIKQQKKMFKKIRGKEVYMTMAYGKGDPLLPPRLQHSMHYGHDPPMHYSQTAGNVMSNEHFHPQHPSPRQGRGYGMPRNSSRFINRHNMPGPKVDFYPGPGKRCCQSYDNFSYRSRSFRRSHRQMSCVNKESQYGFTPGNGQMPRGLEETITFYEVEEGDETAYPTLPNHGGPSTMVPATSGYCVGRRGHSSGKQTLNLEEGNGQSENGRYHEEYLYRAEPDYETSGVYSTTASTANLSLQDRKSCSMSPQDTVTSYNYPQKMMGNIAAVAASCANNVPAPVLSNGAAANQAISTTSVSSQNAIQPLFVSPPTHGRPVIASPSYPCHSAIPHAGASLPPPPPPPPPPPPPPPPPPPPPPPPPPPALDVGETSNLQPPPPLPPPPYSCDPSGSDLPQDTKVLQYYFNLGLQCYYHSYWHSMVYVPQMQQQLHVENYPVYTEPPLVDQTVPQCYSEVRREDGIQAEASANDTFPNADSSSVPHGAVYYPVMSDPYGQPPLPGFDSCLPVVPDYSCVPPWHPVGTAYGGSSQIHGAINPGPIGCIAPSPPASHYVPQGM
# Summary of the method: (§1)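 Fragment (200 µM) or vehicle was incubated for 3 h with triplicate HEK293T lysate samples of 495 µg, which were then treated with Biotin-Ahx-Ub-VS at 0.5 µM final for 1 h. Labelled DUBs were enriched on NeutrAvidin, digested with LysC and trypsin, and analysed by diaPASEF LC-MS/MS. Values are average log2 fragment/vehicle ratios from an unpaired t-test on global-median-normalised Spectronaut label-free quantities, using proteins with ≥2 unique peptides.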
# ATXN3 = ATXN3 (UniProt P54252)
# Sequence of ATXN3 (P54252 whole entry): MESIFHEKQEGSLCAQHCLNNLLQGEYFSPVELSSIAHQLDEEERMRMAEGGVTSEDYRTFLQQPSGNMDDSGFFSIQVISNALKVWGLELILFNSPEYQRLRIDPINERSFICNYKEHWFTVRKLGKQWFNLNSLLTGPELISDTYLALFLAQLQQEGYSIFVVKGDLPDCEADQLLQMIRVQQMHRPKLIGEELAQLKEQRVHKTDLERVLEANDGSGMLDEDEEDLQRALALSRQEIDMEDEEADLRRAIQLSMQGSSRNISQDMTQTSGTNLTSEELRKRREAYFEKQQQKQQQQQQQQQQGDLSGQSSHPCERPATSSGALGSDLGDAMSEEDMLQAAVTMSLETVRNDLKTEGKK
# Summary of the method: as §1
# BAP1 = target: T2, BAP1 (UniProt Q92560)
# T2 sequence (whole entry): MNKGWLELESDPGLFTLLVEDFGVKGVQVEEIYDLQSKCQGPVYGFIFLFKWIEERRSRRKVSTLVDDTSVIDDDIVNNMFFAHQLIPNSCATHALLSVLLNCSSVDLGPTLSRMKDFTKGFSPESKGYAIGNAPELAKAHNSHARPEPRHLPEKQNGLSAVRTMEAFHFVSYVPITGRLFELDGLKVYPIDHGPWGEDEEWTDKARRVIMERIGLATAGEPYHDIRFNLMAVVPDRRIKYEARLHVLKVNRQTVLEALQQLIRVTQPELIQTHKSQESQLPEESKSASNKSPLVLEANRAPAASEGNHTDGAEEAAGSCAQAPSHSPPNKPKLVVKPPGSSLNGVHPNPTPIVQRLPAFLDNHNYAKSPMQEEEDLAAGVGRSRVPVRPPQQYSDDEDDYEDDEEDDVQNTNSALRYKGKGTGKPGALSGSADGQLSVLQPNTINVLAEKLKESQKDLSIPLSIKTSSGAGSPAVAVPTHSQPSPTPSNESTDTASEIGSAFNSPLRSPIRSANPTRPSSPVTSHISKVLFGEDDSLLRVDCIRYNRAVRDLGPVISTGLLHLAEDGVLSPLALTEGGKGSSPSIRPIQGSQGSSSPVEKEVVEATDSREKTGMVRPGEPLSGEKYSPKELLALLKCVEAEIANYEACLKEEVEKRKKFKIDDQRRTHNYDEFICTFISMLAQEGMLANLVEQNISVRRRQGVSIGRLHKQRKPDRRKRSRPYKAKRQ
# Summary of the method: as §1
# EIF3F = EIF3F (UniProt O00303)
# Sequence of EIF3F (O00303 whole entry): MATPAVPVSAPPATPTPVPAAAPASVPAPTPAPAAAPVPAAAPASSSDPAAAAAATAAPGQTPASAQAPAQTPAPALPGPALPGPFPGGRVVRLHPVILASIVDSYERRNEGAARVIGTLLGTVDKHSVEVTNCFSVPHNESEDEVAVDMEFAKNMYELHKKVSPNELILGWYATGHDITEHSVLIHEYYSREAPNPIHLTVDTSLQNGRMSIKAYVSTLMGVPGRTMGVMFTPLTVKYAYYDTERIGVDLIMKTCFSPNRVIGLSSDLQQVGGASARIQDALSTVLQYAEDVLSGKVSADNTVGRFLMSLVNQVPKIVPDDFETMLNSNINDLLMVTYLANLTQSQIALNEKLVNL
# Summary of the method: as §1
# EIF3H = EIF3H (UniProt O15372)
# Sequence of EIF3H (O15372 whole entry): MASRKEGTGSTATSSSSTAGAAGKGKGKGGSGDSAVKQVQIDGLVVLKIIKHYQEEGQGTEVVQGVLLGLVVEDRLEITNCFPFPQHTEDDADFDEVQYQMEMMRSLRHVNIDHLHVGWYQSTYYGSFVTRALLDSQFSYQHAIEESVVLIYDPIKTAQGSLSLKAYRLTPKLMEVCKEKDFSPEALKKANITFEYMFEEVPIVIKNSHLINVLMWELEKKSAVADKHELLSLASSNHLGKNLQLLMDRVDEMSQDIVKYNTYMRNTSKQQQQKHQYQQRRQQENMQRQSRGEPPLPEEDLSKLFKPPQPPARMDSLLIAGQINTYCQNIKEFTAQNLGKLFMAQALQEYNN
# Summary of the method: as §1
# FAM105A = target: T3, FAM105A (UniProt Q9NUU6)
# T3 sequence (whole entry): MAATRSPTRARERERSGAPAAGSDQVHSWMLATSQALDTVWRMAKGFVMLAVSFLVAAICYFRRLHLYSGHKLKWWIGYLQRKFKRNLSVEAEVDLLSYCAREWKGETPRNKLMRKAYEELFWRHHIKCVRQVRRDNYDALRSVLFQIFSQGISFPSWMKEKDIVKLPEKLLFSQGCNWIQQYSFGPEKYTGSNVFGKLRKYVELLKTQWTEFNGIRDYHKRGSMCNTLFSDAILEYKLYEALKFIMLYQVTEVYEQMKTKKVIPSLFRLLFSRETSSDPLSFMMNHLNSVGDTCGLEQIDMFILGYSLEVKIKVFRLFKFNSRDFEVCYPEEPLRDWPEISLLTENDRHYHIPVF
# Summary of the method: as §1
# OTUB1 = OTUB1 (UniProt Q96FW1)
# Sequence of OTUB1 (Q96FW1 whole entry): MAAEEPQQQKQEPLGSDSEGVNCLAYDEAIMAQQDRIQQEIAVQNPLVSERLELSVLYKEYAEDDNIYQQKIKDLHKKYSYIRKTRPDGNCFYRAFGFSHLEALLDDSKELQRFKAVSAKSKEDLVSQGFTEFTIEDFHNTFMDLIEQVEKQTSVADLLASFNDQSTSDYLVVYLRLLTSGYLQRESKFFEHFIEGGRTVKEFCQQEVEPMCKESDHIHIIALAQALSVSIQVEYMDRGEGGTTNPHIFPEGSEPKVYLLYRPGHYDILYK
# Summary of the method: as §1
# OTUD4 = target: T4, OTUD4 (UniProt Q01804)
# T4 sequence (whole entry): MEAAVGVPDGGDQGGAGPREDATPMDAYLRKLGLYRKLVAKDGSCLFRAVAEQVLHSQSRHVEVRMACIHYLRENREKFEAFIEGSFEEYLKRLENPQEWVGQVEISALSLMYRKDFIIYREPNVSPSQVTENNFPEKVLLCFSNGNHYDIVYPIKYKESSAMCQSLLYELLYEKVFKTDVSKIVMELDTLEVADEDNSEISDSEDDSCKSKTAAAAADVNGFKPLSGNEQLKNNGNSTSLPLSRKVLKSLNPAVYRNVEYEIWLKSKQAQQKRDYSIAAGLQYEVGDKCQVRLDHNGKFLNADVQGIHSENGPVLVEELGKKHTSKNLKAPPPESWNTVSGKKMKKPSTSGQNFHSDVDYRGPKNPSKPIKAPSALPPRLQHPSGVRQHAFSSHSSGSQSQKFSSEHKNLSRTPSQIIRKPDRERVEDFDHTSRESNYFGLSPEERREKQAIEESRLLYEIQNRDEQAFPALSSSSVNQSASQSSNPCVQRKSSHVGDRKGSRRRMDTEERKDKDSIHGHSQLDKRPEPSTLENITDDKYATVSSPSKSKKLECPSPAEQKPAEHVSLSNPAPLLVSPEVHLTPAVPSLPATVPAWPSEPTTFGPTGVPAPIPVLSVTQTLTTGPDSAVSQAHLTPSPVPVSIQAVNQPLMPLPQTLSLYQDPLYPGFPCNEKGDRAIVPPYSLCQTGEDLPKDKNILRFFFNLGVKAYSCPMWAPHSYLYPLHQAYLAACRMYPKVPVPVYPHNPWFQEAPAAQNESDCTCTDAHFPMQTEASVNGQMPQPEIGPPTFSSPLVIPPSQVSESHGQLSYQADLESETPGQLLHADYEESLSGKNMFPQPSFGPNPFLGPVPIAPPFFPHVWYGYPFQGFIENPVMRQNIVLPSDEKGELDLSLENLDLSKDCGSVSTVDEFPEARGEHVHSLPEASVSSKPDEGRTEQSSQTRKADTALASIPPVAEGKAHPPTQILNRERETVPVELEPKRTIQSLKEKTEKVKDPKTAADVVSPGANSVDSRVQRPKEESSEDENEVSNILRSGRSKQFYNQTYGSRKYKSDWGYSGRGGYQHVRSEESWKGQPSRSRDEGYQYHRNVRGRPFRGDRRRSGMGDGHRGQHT
# Summary of the method: as §1
# OTUD5 = target: T5, OTUD5 (UniProt Q96G74)
# T5 sequence (whole entry): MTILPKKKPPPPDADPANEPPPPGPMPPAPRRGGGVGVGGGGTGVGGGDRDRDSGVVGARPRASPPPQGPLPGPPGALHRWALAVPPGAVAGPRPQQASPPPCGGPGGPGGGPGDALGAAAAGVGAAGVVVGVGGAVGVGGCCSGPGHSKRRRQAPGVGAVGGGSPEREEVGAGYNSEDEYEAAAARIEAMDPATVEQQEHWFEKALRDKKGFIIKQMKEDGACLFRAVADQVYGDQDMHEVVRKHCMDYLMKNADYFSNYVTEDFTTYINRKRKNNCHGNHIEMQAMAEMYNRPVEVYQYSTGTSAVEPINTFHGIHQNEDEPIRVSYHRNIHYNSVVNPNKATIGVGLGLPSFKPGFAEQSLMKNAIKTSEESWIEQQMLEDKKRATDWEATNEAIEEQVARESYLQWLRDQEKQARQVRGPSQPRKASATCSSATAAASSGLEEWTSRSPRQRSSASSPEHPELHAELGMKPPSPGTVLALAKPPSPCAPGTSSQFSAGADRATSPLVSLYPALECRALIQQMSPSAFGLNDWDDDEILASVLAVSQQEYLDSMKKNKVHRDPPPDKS
# Summary of the method: as §1
SMILES,log2 ratio of Biotin-Ahx-Ub-VS probe labelling (ALG13),log2 ratio of Biotin-Ahx-Ub-VS probe labelling (ATXN3),log2 ratio of Biotin-Ahx-Ub-VS probe labelling (BAP1),log2 ratio of Biotin-Ahx-Ub-VS probe labelling (EIF3F),log2 ratio of Biotin-Ahx-Ub-VS probe labelling (EIF3H),log2 ratio of Biotin-Ahx-Ub-VS probe labelling (FAM105A),log2 ratio of Biotin-Ahx-Ub-VS probe labelling (OTUB1),log2 ratio of Biotin-Ahx-Ub-VS probe labelling (OTUD4),log2 ratio of Biotin-Ahx-Ub-VS probe labelling (OTUD5)
O=C(CCl)N1CCc2sccc2C1,-0.104,-0.969,-0.988,-0.211,-0.00567,-0.348,-0.126,-0.819,-0.923
O=C(CCl)Nc1ccccc1C(F)(F)F,0.259,-0.449,-2.61 (active),-0.519,0.185,0.257,-0.144,-0.356,-0.489
CC(=O)C1CCCCN1C(=O)CCl (configuration not stated),0.0431,0.025,-0.0781,-0.0667,0.304,0.264,0.0807,0.0774,-0.219
Cn1cc(CN(Cc2ccc(Cl)cc2)C(=O)CCl)cn1,-0.382,-0.833,-0.944,-0.0957,0.132,-0.189,-0.095,0.0527,-0.592
CN(C)C(=O)c1ccc(NC(=O)CCl)cc1,-0.115,-0.241,-3.59 (active),0.168,0.142,0.105,0.31,-0.109,-0.508
Cc1nnc(C(NC(=O)CCl)c2ccccc2)n1C (configuration not stated),-0.558,0.355,0.428,0.534,0.24,0.549,-0.00852,0.483,0.385
Cc1cccc(C)c1NC(=O)CCl,0.022,-0.224,-3.62 (active),-0.276,0.122,0.266,-0.261,-0.228,-0.42
O=C(CCl)NCC(=O)N1CCCC1,0.0112,-0.179,-0.409,-0.198,0.0708,-0.573,-0.202,-0.278,-0.231
